From PubChem BioAssay (Tox21)
Values joined by “and” are separate entries in the source; they are usually repeats but may differ in a detail not shown here. Identical values can stand only once. Results filed as inconclusive are left out. Entries that show only a call come without a potency. A structure can be active in one record and inactive in another. Active and inactive are the calls of the source. Unless noted, the call rests on the fitted dose curve.

Columns and labels:
[1] = Nuclear factor erythroid 2-related factor 2/antioxidant responsive element (Nrf2/ARE) small molecule agonists: qHTS cell viability counter screen in human keratinocytes (AID 1919968; active means well fitted curve in the direction sought with a large enough effect in the repeat runs; an effect the other way counts as inactive or inconclusive; further: nearly all actives have a fitted effect of over 55% in size; further: potency means the concentration at half of the fitted maximal effect)
Summary of the method: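 HaCaT ARE reporter line, 1,500 cells/well; 5 h settle, 37 C/5% CO2; cpd in DMSO pinned; 23 h exposure; CellTiter-Fluor, 1 h; fluorescence.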

[2] = molecular target: KiSS-1 receptor (Homo sapiens) (UniProt Q969F8); experiment: Human kisspeptin (KISS1R) small molecule agonists, calcium flux assay in KISS1R-HEK293 cells (AID 1920064; active means well fitted curve in the direction sought with a large enough effect in the repeat runs; an effect the other way counts as inactive or inconclusive)
Summary of the method: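 Stable human KISS1R HEK293 line; 18 h plating, 37 C/5% CO2; calcium dye 1 h 37 C; compound pin transfer; kinetic fluorescence Ex/Em 480/540, 3 min.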

[3] = G protein-coupled receptor (GPCR) small molecule agonists, calcium flux assay: HEK293 wild type cell line counter screen (AID 1920065)
Summary of the method: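 Kinetic fluorescence at Ex/Em 480/540, recorded every second over 3 min, served as the read-out after compound addition. Each compound was tested at 15 concentrations in triplicate on cells pre-loaded with calcium dye for 1 h.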

[4] = p53 small molecule agonists, cell-based qHTS assay with rat liver microsomes (AID 1963578); further: potency means the concentration at half of the fitted maximal effect
Summary of the method: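 Compound in DMSO added to p53RE-bla cells 5 h post-plating; rat microsomes/NADPH 0.5 mg/mL final; 16 h, 37 C; LiveBLAzer 2 h RT.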

[5] = p53 small molecule agonists, cell-based qHTS assay with human liver microsomes: qHTS cell viability counter screen (AID 1963579); further: nearly all actives have a fitted effect of over 45% in size; further: potency means the concentration at half of the fitted maximal effect
Summary of the method: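 HLM-supplemented (0.5 mg/mL final) and NADPH-supplemented (0.5 mg/mL final) p53RE-bla cultures, 4,000 cells per well, were dosed with compounds in DMSO for 16 h at 37 C; luminescent ATP detection (CellTiter-Glo, 30 min, room temperature) quantified surviving cells.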

[6] = p53 small molecule agonists, cell-based qHTS assay with rat liver microsomes: qHTS cell viability counter screen (AID 1963580); further: nearly all actives have a fitted effect of over 45% in size; further: potency means the concentration at half of the fitted maximal effect
Summary of the method: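 HCT-116 p53RE-bla, 4,000 cells/well, 5 h pre-incubation; cpd + rat liver microsomes 0.5 mg/mL + NADPH 0.5 mg/mL (final); 16 h, 37 C; CellTiter-Glo, 30 min RT; luminescence.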

[7] = p53 small molecule agonists, cell-based qHTS assay: qHTS cell viability counter screen (AID 1963581); further: nearly all actives have a fitted effect of over 45% in size; further: potency means the concentration at half of the fitted maximal effect
Summary of the method: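 HCT-116 p53RE-bla cells, 4,000/well, plated 5 h before compound pin transfer; 16 h at 37 C; bla substrate 2 h RT; then CellTiter-Glo, 30 min RT, luminescence.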

[8] = p53 small molecule agonists, cell-based qHTS assay (AID 1963582; active means well fitted activation curve with a large enough effect in the signal ratio in the repeat runs, not every such curve was filed as active; the % refers to the signal ratio)
Summary of the method: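 Reporter line: p53RE-bla. Pre-incubation 5 h, 37 C, 5% CO2; compound (DMSO, pin tool) 16 h, 37 C; B/G FRET substrate 2 h RT; fluorescence intensity read.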

[9] = molecular target: 5-hydroxytryptamine receptor 2A (Homo sapiens) (UniProt P28223); experiment: 5-hydroxytryptamine receptor 2A (HTR2A) small molecule antagonists, cell-based qHTS assay (AID 1963586); further: nearly all actives have a fitted effect of over 45% in size; further: potency means the concentration at half of the fitted maximal effect
Summary of the method: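 Antagonist-mode intracellular calcium assay: DOI (4 nM) added after 5 min compound pre-incubation at room temperature to dye-loaded HTR2A-CHO cells. Fluorescence followed for 3 min, sampled every second.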

[10] = molecular target: 5-hydroxytryptamine receptor 2A (Homo sapiens) (UniProt P28223); experiment: 5-hydroxytryptamine receptor 2A (HTR2A) small molecule agonists, cell-based qHTS assay (AID 1963587); further: nearly all actives have a fitted effect of over 30% in size; further: potency means the concentration at half of the fitted maximal effect
Summary of the method: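 Kinetic calcium-flux fluorescence (2 min, 1 sec intervals) after compound addition in agonist mode. HTR2A-CHO cells were cultured 18 h, then dye-loaded 1 h at 37 C.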

[11] = molecular target: Muscarinic acetylcholine receptor M1 (Homo sapiens) (UniProt P11229); experiment: Cholinergic receptor muscarinic 1 (CHRM1) small molecule antagonists, cell-based qHTS assay (AID 1963588); further: nearly all actives have a fitted effect of over 40% in size; further: potency means the concentration at half of the fitted maximal effect
Summary of the method: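 CHRM1-CHO calcium-flux assay, antagonist mode. Cells were seeded 18 h, dye-loaded 1 h at 37 C and given compound for 5 min at RT, then acetylcholine was added at 50nM. FDSS fluorescence was read 3 min; 15 concentrations, three runs.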

[12] = molecular target: Muscarinic acetylcholine receptor M1 (Homo sapiens) (UniProt P11229); experiment: Cholinergic receptor muscarinic 1 (CHRM1) small molecule agonists, cell-based qHTS assay (AID 1963589); further: nearly all actives have a fitted effect of over 35% in size; further: potency means the concentration at half of the fitted maximal effect
Summary of the method: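 Human M1 in stable CHO line; 18 h plating, 1 h dye load 37 C; cpd added (agonist mode); Ca2+ fluorescence kinetic read, 1 s intervals; 15 conc, 3 runs.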

[13] = cAMP Responsive Elements (CRE) small molecule agonists, cell-based qHTS assay (AID 1963590)
Summary of the method: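 HEK 293T CRE-bla, 2,000 cells/well, 18 h preincubation 37 C/5% CO2; cpds (DMSO) pinned, 3 h; LiveBLAzer B/G FRET substrate, 2 h RT.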

[14] = cAMP Responsive Elements (CRE) small molecule antagonists, cell-based qHTS assay (AID 1963591; active means well fitted inhibition curve with a large enough effect in the signal ratio in the repeat runs, not every such curve was filed as active; the % refers to the signal ratio)
Summary of the method: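 Beta-lactamase reporter read by FRET substrate (LiveBLAzer B/G) after 2 h at room temperature. CRE-bla HEK293T cells had received compound plus 0.25 uM (final) NKH477 for 3 h at 37 °C.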

[15] = molecular target: Beta-2 adrenergic receptor (Homo sapiens) (UniProt P07550); experiment: Adrenergic beta2 receptor (ADRB2) small molecule antagonists, cell-based qHTS assay (AID 1963592); further: nearly all actives have a fitted effect of over 50% in size; further: potency means the concentration at half of the fitted maximal effect
Summary of the method: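 Cells (CHO, stable ADRB2 overexpression) incubated 18-20hr at 37C; compounds added from DMSO; agonist mix (1nM isoproterenol, 100uM IBMX, 25uM Ro-20-1724) added; 0.5hr RT; d2-cAMP and anti-cAMP-cryptate added; 1hr RT; 665/615 nm read.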

[16] = molecular target: Beta-2 adrenergic receptor (Homo sapiens) (UniProt P07550); experiment: Adrenergic beta2 receptor (ADRB2) small molecule agonists, cell-based qHTS assay (AID 1963593);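 further: CHO cells stably overexpressing human ADRB2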
Summary of the method: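 CHO cells stably over-expressing ADRB2 were plated overnight at 37C, then dosed with compounds plus a stimulation mix containing 100uM IBMX and 25uM Ro-20-1724 for 0.5hr at room temperature. cAMP was measured by HTRF competition, 1hr.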

[17] = molecular target: D(2) dopamine receptor (Homo sapiens) (UniProt P14416); experiment: Dopamine D2 receptor (DRD2) small molecule agonists, cell-based qHTS assay (AID 1963594); further: nearly all actives have a fitted effect of over 35% in size
Summary of the method: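 cAMP accumulation in DRD2-HEK293 cells measured by HTRF after 1 h detection; compounds added 10 min before NKH477 (200nM […]) forskolin-analogue stimulation, 30 min at room temperature, with Ro20-1724 present at 0.1 mM final.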

[18] = molecular target: D(2) dopamine receptor (Homo sapiens) (UniProt P14416); experiment: Dopamine D2 receptor (DRD2) small molecule antagonists, cell-based qHTS assay (AID 1963595; active means well fitted inhibition curve with a large enough effect in the signal ratio in the repeat runs, with a control signal flat; the % refers to the signal ratio; further: potency means the concentration at half of the fitted maximal effect)
Summary of the method: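 HEK293 cells stably expressing DRD2 were preincubated with 0.1 mM Ro20-1724, then with compound for 10 min at room temperature. Cells were stimulated with 200 nM NKH477 plus 12 nM quinpirole for 30 min, and cAMP was read by HTRF.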

[19] = p53 small molecule agonists, cell-based qHTS assay with human liver microsomes (AID 1963577);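 further: p53 response element beta-lactamase reporter cells with liver microsomes plus NADPH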
Summary of the method: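 Reporter activation was measured by LiveBLAzer fluorescence intensity in p53RE-bla cells, which had been exposed to compounds for 16 h at 37 C alongside 0.5 mg/mL human liver microsomes and 0.5 mg/mL NADPH (final concentrations).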

[20] = molecular target: Gonadotropin-releasing hormone receptor (Homo sapiens) (UniProt P30968); experiment: Human gonadotropin-releasing hormone receptor (GnRHR) small molecule agonists, calcium flux assay in GnRHR-HEK293 cells (AID 1920063); further: nearly all actives have a fitted effect of over 35% in size
Summary of the method: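 GnRHR-HEK293, 1500 cells/well, 18 h 37 C/5% CO2; Ca dye 1 h 37 C; cpd pinned (DMSO), agonist mode; kinetic FL 480/540, 3 min, 1 s reads; 15 conc, n=3.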

Sequence of KiSS-1 receptor (Homo sapiens) (Q969F8 whole entry, looked up): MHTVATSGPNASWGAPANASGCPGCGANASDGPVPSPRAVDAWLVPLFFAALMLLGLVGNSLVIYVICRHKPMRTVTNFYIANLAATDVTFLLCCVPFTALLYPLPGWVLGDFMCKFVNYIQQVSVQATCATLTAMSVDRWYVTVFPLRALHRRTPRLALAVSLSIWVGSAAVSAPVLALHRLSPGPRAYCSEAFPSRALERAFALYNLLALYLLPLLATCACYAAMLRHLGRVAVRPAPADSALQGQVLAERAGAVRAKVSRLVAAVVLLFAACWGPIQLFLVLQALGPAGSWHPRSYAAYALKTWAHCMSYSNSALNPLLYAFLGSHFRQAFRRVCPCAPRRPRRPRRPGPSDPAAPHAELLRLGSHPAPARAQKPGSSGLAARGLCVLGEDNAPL
Sequence of Gonadotropin-releasing hormone receptor (Homo sapiens) (P30968 whole entry, looked up): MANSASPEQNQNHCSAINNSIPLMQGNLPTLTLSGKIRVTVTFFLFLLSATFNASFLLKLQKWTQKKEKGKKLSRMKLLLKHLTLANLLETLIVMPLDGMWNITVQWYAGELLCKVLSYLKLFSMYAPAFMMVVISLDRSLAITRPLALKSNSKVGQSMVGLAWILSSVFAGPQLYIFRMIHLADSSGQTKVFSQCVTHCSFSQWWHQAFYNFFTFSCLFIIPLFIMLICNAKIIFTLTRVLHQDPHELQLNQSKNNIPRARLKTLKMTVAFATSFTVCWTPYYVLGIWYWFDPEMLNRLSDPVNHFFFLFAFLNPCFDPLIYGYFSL
Sequence of D(2) dopamine receptor (Homo sapiens) (P14416 whole entry, looked up): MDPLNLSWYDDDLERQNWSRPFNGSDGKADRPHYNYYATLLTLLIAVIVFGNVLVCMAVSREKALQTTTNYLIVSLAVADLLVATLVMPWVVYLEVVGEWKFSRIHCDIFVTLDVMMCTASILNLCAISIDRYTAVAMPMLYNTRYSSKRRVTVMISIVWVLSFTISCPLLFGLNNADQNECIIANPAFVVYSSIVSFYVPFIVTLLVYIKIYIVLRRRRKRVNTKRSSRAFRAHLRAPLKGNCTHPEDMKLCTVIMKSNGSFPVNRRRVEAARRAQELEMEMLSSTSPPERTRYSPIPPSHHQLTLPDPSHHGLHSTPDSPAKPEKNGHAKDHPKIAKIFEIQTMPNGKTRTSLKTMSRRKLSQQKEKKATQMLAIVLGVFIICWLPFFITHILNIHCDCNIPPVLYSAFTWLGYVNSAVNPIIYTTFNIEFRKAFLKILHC
Sequence of Muscarinic acetylcholine receptor M1 (Homo sapiens) (P11229 whole entry, looked up): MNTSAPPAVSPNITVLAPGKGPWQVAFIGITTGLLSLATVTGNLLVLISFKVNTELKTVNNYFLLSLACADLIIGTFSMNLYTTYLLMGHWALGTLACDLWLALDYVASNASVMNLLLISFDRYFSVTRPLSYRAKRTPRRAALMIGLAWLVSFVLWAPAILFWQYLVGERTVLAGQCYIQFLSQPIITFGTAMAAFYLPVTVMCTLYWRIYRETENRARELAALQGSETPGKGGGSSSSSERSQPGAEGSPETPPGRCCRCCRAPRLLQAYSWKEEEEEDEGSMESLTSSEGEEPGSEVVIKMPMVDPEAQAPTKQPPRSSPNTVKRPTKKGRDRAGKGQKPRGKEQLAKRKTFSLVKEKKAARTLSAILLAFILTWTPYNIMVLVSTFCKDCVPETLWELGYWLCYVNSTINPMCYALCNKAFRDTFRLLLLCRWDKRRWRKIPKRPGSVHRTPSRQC
Sequence of 5-hydroxytryptamine receptor 2A (Homo sapiens) (P28223 whole entry, looked up): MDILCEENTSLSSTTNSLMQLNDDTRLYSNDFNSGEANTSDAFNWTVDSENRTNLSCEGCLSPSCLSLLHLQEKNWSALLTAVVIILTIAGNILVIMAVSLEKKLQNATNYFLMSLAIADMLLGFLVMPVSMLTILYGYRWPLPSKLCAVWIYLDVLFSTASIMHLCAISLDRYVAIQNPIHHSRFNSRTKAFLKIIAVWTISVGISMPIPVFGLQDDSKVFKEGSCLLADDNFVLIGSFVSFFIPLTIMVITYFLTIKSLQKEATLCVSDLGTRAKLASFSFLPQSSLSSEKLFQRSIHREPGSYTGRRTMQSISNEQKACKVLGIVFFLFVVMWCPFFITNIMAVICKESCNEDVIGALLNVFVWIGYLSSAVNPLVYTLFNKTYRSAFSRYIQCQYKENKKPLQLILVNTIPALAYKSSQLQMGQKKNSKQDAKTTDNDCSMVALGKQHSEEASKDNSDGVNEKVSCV
Sequence of Beta-2 adrenergic receptor (Homo sapiens) (P07550 whole entry, looked up): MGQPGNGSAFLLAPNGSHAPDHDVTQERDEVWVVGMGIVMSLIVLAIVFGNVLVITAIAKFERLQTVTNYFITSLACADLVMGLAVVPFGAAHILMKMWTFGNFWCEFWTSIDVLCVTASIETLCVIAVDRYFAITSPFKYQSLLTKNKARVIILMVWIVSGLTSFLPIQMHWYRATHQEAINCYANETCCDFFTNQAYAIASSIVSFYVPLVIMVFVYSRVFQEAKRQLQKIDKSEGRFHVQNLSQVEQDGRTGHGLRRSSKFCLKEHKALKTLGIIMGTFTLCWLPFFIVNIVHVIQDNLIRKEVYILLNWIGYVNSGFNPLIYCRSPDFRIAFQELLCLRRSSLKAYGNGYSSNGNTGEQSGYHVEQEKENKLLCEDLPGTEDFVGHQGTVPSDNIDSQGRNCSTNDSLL

SMILES | Potency [1] | Potency [2] | Potency [3] | Potency [4] | Potency [5] | Potency [6] | Potency [7] | Potency [8] | Potency [9] | Potency [10] | Potency [11] | Potency [12] | Potency [13] | Potency [14] | Potency [15] | Potency [16] | Potency [17] | Potency [18] | Potency [19] | Potency [20]
CCSC(=O)N1CCCCCC1 | inactive | inactive | inactive | 4.99 µM (active) and 2.57 µM (active) | inactive | inactive | inactive | inactive | inactive | inactive | inactive | inactive | inactive | inactive | inactive | inactive | inactive | inactive | – | –
O=C(CCl)c1ccccc1 | inactive | inactive | inactive | inactive | – | inactive | inactive | inactive | inactive | inactive | inactive | inactive | inactive | inactive | inactive | – | inactive | inactive | inactive | –
CC(C)(C)CC(C)(C)c1ccc(O)cc1 | 27.3 µM (active) | inactive | – | inactive | 16.2 µM (active) and inactive | 37.4 µM (active) and inactive | 43.2 µM (active) | – | 18.8 µM (active) and inactive | 34.7 µM (active) | – | 49 µM (active) and inactive | – | – | inactive | – | inactive | – | inactive | –
O=Cc1ccccc1 | inactive | inactive | inactive | inactive | inactive | inactive | inactive | inactive | inactive | inactive | inactive | inactive | inactive | inactive | inactive | – | inactive | inactive | inactive | –
CNC(=O)O/N=C/C(C)(C)S(C)(=O)=O | inactive | inactive | inactive | – | inactive | inactive | inactive | inactive | – | inactive | inactive | inactive | inactive | inactive | inactive | inactive | inactive | inactive | – | –
Oc1cc(Cl)ccc1Oc1ccc(Cl)cc1Cl | 22.2 µM (active) and 29.8 µM (active) | inactive | inactive | inactive | 16.6 µM (active) and inactive | 37.2 µM (active) and inactive | 26.3 µM (active) | inactive | inactive | 35.5 µM (active) | inactive | inactive | – | – | 52.6 µM (active) | – | inactive | 55.8 µM (active) | – | –
Clc1ccc(Cl)c(Cl)c1 | inactive | inactive | inactive | inactive | inactive | inactive | inactive | inactive | inactive | inactive | inactive | inactive | inactive | inactive | inactive | inactive | inactive | – | inactive | inactive
CCN(CC)CCN1C(=O)CN=C(c2ccccc2F)c2cc(Cl)ccc21 | inactive | inactive | inactive | – | inactive | inactive | inactive | inactive | inactive | inactive | inactive | inactive | inactive | inactive | inactive | – | inactive | inactive | inactive | –
CCCCCCCCCCCCCCn1cc[n+](C)c1 | 13.7 µM (active) and 27 µM (active) and inactive | inactive | inactive | inactive | 40.9 µM (active) and 40.3 µM (active) and inactive | 16.3 µM (active) and 32.1 µM (active) and inactive | 28.9 µM (active) and inactive | inactive | inactive | – | 1.88 µM (active) and inactive | inactive | inactive | inactive | inactive | inactive | inactive | inactive | inactive | –
Cn1cc[n+](C)c1 (tested in a mixture with another compound) | inactive | inactive | inactive | inactive | inactive | inactive | inactive | inactive | inactive | inactive | inactive | inactive | inactive | inactive | inactive | – | inactive | inactive | inactive | –
CCc1cccc(CC)c1N(COC)C(=O)CCl | inactive | inactive | inactive | – | inactive | inactive | inactive | – | inactive | inactive | inactive | inactive | – | – | inactive | – | inactive | inactive | – | –
O=[N+]([O-])CCO | inactive | inactive | inactive | inactive | inactive | inactive | inactive | inactive | inactive | inactive | inactive | inactive | inactive | inactive | – | inactive | inactive | – | inactive | –
CCOCN(C(=O)CCl)c1c(C)cccc1CC | inactive | – | inactive | inactive | – | inactive | inactive | – | inactive | inactive | – | inactive | – | – | inactive | – | inactive | inactive | – | –
CC(O)CCO (configuration not stated) | inactive | inactive | inactive | inactive | – | inactive | – | inactive | inactive | inactive | inactive | inactive | inactive | inactive | inactive | inactive | inactive | inactive | inactive | inactive
CCCCCCCCCCCC#N | inactive | inactive | inactive | inactive | inactive and 42.3 µM (active) | inactive | inactive | – | inactive | inactive | inactive | inactive | inactive | inactive | inactive | – | inactive | inactive | inactive | inactive
C=CCOC(Cn1ccnc1)c1ccc(Cl)cc1Cl (configuration not stated) | 43.3 µM (active) and 18.8 µM (active) | inactive | inactive | inactive | inactive | inactive | inactive | – | – | – | 5.96 µM (active) and 18.8 µM (active) | inactive | inactive | inactive | inactive | inactive | inactive | inactive | inactive | inactive
